PubChem BioAssay (NCATS)
Where “and” joins values, the source holds several entries; their conditions need not be identical. Equal values may be shown once. Inconclusive results are not listed. Calls of active or inactive are those of the source. Unless noted, calls follow the shape of the dose curve; as a rule, active = well fitted curve in the direction sought with a large enough effect; inconclusive = small, poorly fitted or top-dose-only effect, or another doubt; inactive = no such curve, though single readings can be large; an effect the other way counts as inactive or inconclusive.

Tests used:
[1] = Cell Viability - Hek293 (AID 427;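 active = compounds whose dose-response curve shows a full or clear partial loss of cell viability, called from curve shape rather than a numeric limit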;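 also: potency is read from the fitted curve at half-maximal effect; cells exposed to compound for 40 hours at 37 °C before reading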); details: qHTS
How it was run: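 Luminescent ATP read-out (CellTiter-Glo, 20 min RT) after 40 hr compound exposure at 37 °C in complete medium. Signal normalized to DMSO (basal) and 100 uM tamoxifen (100% inhibition); concentration-response fitted with the standard Hill equation to give AC50.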

[2] = Cell Viability - MRC5 (AID 434; calls by dose curve;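 also: potency is read from the fitted curve at half-maximal effect; cells exposed to compound for 40 hours at 37 °C; potency reflects cytotoxicity seen as loss of intracellular ATP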); details: MRC5 lung fibroblast viability, qHTS
How it was run: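 AC50 values come from Hill-equation fits of intracellular ATP loss, measured by CellTiter-Glo luminescence. Normal lung fibroblasts (MRC5) had 40 hr compound treatment at 37 C, normalized between DMSO and 100 uM tamoxifen.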

[3] = target: Mitogen-activated protein kinase 10 (Mus musculus) (UniProt Q61831); test: JNK3 AlphaScreen Assay (AID 530; active = well fitted curve in either direction with a large enough effect, not every such curve was filed as active;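 also: kinase came from lysate of stimulated human HepG2 cells; signal reports phosphorylation of biotinylated GST-cJun 1-79 at Ser73 with 10 µM ATP; % is scaled to controls: 0 for no effect and ±100 for the full control effect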); details: JNK3 lysate, c-Jun phosphorylation; series mostly up to 57.1 µM
How it was run: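 qHTS titrations with 15 min compound pre-incubation before adding ATP (10 uM final). Read-out: AlphaScreen of Ser73-phosphorylated biotin-GST-cJun using HepG2 lysate JNK3 activated by IL-1β and TNFα.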

[4] = MultiTox-Fluor Cytotoxicity Assay - LYMP1-001 - Live Cells (AID 947); details: LYMP1-001 lymphoblastoid cells, live-cell protease fluorescence viability; series mostly up to 92.2 µM;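 also: 0% = DMSO only and full inhibition = tetraoctylammonium bromide control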
[5] = MultiTox-Fluor Cytotoxicity Assay - LYMP1-002 - Dead Cells (AID 960); details: LYMP1-002 lymphoblastoid cells, dead-cell protease fluorescence; series mostly up to 46.1 µM;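 also: 0% = DMSO and 100% = tetraoctylammonium bromide; nearly all actives have a fitted effect of over 60% in size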
How it was run: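 Cells were plated, rested 5 hr, then treated with compound dilution series for 16 hr at 37 C. After adding substrate reagent and 60 min at room temperature, dead-cell protease fluorescence gave concentration-response curves fitted by the Hill equation.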

[6] = Cell Viability - LYMP2-004 (AID 966); details: LYMP2-004 lymphoblastoid cell viability, qHTS; series mostly up to 92.2 µM;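 also: plate controls were DMSO only for no effect and tetraoctylammonium bromide control for full effect; nearly all actives have a fitted effect of over 65% in size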
How it was run: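 qHTS cytotoxicity: human lymphoblastoid line, 24 hr compound treatment, 37 C, complete medium. Viability read as cellular ATP via luciferase luminescence; tetraoctylammonium bromide served as positive control.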

[7] = Cell Viability - LYMP2-005 (AID 967); details: LYMP2-005 lymphoblastoid cell viability; series mostly up to 92.2 µM;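 also: plate controls were DMSO only for no effect and 92 µM tetraoctylammonium bromide control for full effect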
How it was run: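 Steps: seed 2500 LYMP2-005 cells/well, incubate 5 h at 37 C, add compound, incubate 24 h at 37 C, add CellTiter-Glo, wait 30 min at RT, read luminescence. Concentration-response data fitted to Hill equation for AC50.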

[8] = Cell Viability - LYMP2-025 (AID 976); details: LYMP2-025 lymphoblastoid cell viability; series mostly up to 92.2 µM;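 also: plate controls were DMSO only for no effect and tetraoctylammonium bromide control for full effect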
How it was run: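 Acute cytotoxicity is scored as a concentration-dependent fall in intracellular ATP, measured by luciferase luminescence, in human lymphoblastoid LYMP2-025 cells exposed to compound for 24 hours at 37 C. AC50 values come from standard Hill fits.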

[9] = Cell Viability - LYMP2-016 (AID 984); details: LYMP2-016 lymphoblastoid cell viability, qHTS; series mostly up to 92.2 µM; also: % is scaled to controls: 0 for no effect and ±100 for the full control effect; nearly all actives have a fitted effect of over 55% in size
How it was run: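 qHTS, 1536-well: 2500 LYMP2-016 cells/well, 5 hr 37 C, compound added, 24 hr 37 C, CellTiter-Glo 30 min RT, luminescence. Tetraoctylammonium bromide positive control. AC50 via Hill fit.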

[10] = Cell Viability - LYMP2-018 (AID 985); details: LYMP2-018 lymphoblastoid cells, viability (qHTS); series mostly up to 92.2 µM;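 also: compound exposure lasted 24 hr at 37 °C; plate controls were DMSO only for no effect and tetraoctylammonium bromide at 92 µM for full effect; nearly all actives have a fitted effect of over 50% in size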
How it was run: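 Seed 2500 lymphoblastoid cells per well, incubate 5 hr at 37 C, add compound and incubate 24 hr at 37 C, add CellTiter-Glo, wait 30 min at room temperature, then read luminescence.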

[11] = Cell Viability - LYMP2-022 (AID 987); details: LYMP2-022 lymphoblastoid cell viability; series mostly up to 92.2 µM;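 also: 0% = DMSO alone and full effect = tetraoctylammonium bromide at 92 µM; nearly all actives have a fitted effect of over 55% in size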
How it was run: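 Cells were seeded at 2500 per well, rested 5 hr at 37 C, and treated with titrated compounds for 24 hr at 37 C. Cellular ATP was then quantified by luciferase luminescence, and AC50 values were derived from Hill-modelled concentration-response curves.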

[12] = Cell Viability - LYMP2-024 (AID 988); details: LYMP2-024 lymphoblastoid cell viability; series mostly up to 92.2 µM;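 also: plate controls were DMSO only for no effect and 92 µM tetraoctylammonium bromide for full effect; nearly all actives have a fitted effect of over 60% in size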
How it was run: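 qHTS cytotoxicity, human lymphoblastoid line, complete medium; 24 h cpd treatment, 37 C; CellTiter-Glo ATP luminescence readout; tetraoctylammonium bromide positive control; AC50 via Hill fit.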

[13] = Cell Viability - LYMP1-002 - Assay at 24 hr (AID 993); details: LYMP1-002 lymphoblastoid cells viability; series mostly up to 92.2 µM; also: % is scaled to controls: 0 for no effect and ±100 for the full control effect
How it was run: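 Acute toxicity is measured as concentration-dependent loss of cellular ATP in a human lymphoblastoid line (Coriell LYMP1-002) after 24 h treatment in complete medium. ATP is quantified by luciferase luminescence and AC50 derived by Hill modelling.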

[14] = target: Peroxisome proliferator-activated receptor gamma (Homo sapiens) (UniProt P37231); test: qHTS assay for small molecule agonists of peroxisome proliferator-activated receptor gamma signaling (AID 588536; active = well fitted curve in the direction sought with a large enough effect in the signal ratio, with a control signal flat, not every such curve was filed as active; the % refers to the signal ratio;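 also: 0% = DMSO basal wells and 100% = rosiglitazone at 2 µM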); details: HEK293 PPARg-UAS-bla, beta-lactamase ratio, 16 h, percent of rosiglitazone response, DMSO as zero; series mostly up to 76.7 µM
Chain of Peroxisome proliferator-activated receptor gamma (Homo sapiens) (P37231 whole entry, looked up): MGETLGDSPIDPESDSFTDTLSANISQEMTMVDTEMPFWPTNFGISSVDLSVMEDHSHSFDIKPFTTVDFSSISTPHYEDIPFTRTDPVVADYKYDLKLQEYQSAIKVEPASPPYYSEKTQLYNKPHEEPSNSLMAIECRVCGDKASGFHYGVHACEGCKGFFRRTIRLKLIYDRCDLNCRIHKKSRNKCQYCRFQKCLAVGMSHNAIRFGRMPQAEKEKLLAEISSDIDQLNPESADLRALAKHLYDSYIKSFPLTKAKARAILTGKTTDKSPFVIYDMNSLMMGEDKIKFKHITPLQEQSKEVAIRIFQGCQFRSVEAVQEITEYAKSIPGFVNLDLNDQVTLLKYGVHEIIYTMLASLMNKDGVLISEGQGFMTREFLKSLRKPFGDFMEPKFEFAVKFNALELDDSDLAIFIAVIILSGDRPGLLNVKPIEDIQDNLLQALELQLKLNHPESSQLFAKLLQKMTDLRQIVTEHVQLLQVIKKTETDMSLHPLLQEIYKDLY
How it was run: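 Compound treatment: 16 h, 37 C, HEK293 GeneBLAzer cells. Detection: CCF4, 2 h RT. Values: Hill-fit EC50, efficacy as % of 2 uM rosiglitazone.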

[15] = qHTS assay for small molecule agonists of retinoid X receptor alpha signaling (AID 588544); details: HEK293T RXRa-UAS-bla, beta-lactamase reporter, 18 h; 530 nm emission
[16] = target: Thyroid hormone receptor beta (Homo sapiens) (UniProt P10828); test: qHTS assay for small molecule agonists of thyroid hormone receptor beta signaling (AID 588545; calls by dose curve;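 also: 0% = DMSO only and 100% = 10 nM T3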); details: TR-UAS-bla GripTite HEK 293, beta-lactamase ratio, agonist mode, 18 h; series mostly up to 76.7 µM
Chain of Thyroid hormone receptor beta (Homo sapiens) (P10828 whole entry, looked up): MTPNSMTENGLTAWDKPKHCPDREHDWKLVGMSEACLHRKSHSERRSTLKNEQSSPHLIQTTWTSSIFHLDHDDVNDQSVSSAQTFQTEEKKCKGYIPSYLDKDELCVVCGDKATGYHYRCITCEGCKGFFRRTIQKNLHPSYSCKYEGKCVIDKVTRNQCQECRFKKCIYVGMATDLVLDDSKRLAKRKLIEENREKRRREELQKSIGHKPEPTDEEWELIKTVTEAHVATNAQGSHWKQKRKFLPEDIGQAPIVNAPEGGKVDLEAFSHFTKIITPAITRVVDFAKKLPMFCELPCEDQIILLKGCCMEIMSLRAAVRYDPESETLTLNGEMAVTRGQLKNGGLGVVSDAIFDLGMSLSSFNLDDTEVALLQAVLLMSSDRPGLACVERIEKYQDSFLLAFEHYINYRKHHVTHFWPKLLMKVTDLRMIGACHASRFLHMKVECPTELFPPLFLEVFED
How it was run: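 Efficacy and EC50 values derive from Hill fits of qHTS titration data, normalized to 10 nM T3 and DMSO-only wells. HEK 293 reporter cells were stimulated for 18 hrs at 37 C, with beta-lactamase activity measured by CCF4 fluorescence.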

[17] = qHTS assay for small molecule antagonists of retinoid X receptor alpha signaling (AID 588546); details: HEK293T RXRa-UAS-bla, beta-lactamase ratio, antagonist mode; measured here: W530 green channel, cytotoxicity proxy;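 also: cells stimulated with 9-cis-retinoic acid as agonist; % is scaled to controls: 0 for no effect and ±100 for the full control effect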
How it was run: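 Beta-lactamase reporter inhibition, read as CCF4 fluorescence ratio (ex 405, em 460/530 nm) after 2 h at RT. HEK293T UAS-bla cells, 2500/well, were stimulated with 9-cis-RA at 500 or 100 nM final alongside test compound for 18 h at 37 C.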

[18] = target: Thyroid hormone receptor beta (Homo sapiens) (UniProt P10828); test: qHTS assay for small molecule antagonists of thyroid hormone receptor beta signaling (AID 588547; active = well fitted inhibition curve with a large enough effect in the signal ratio, with a control signal flat, not every such curve was filed as active; the % refers to the signal ratio;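 also: cells stimulated with 0.4 nM T3 agonist during compound exposure; % is scaled to controls: 0 for no effect and ±100 for the full control effect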); details: TR-UAS-bla HEK293, beta-lactamase ratio, antagonist mode, 18 h
How it was run: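 Inhibition of T3-driven (0.4nM final) beta-lactamase reporter activity was measured over 0.59 nM to 92 uM compound after 18 h at 37 C. The cells were GripTite HEK293 TR-UAS-bla in charcoal/dextran-stripped serum, with CCF4 ratio read-out and IC50 from Hill fits.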

[19] = target: Tumor necrosis factor (Homo sapiens) (UniProt P01375); test: qHTS assay to identify small molecules that stimulate Tumor Necrosis Factor-alpha (TNF-alpha) secretion (AID 651757; active = well fitted curve in the direction sought with a large enough effect in the signal ratio; the % refers to the signal ratio; also: 0% is about no effect); details: Human cells, HTRF 665/615 ratio; series mostly up to 92.2 µM
Chain of Tumor necrosis factor (Homo sapiens) (P01375 whole entry, looked up): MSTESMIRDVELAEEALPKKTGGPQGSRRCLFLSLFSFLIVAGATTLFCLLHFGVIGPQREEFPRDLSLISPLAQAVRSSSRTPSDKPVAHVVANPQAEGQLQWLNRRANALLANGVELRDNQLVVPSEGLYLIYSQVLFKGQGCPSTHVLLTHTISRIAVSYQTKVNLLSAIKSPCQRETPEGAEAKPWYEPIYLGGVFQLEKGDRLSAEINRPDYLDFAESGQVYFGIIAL
How it was run: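 Human monocytic THP-1 cells are plated, treated with compound and held at 37 C for 17 hrs. Labeled anti-TNF-alpha antibody mixture is then added; after 3 hr at room temperature, TR-FRET signal reports secreted TNF-alpha.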

[20] = Cellular Toxicity (caspase-3) HepG2 (AID 654); details: HepG2 caspase-3 activation, luminescence, 0% = DMSO only, 100% = tamoxifen; series mostly up to 92.2 µM;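 also: cells exposed to compound for 16 hours before reading; 0% = DMSO alone and 100% = caspase signal from 100 µM tamoxifen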
How it was run: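 Caspase 3/7 activation in HepG2 is measured as rising luminescence after a 16 hr treatment at 37 °C. Values are scaled between DMSO basal and 100 uM tamoxifen, and AC50 is fitted with the Hill equation.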

C=CC(=O)OC
-10.9%: max response [15]
-10.6%: max response [17]
inactive: Potency [1] > 92 µM | Potency [2] > 92 µM | Potency [3] | outcome [4] | Potency [5] | Potency [6] | Potency [7] | Potency [8] | Potency [9] | Potency [10] | Potency [11] | Potency [12] | Potency [13] | outcome [14] | Potency [16] | activity change % (negative = inhibition) [18] -6.86% | outcome [19]

O=C(O)c1cccc(Cl)c1
inactive: Potency [1] > 92 µM | Potency [2] > 92 µM | Potency [3] | outcome [20] | outcome [4] | Potency [5] | Potency [6] | Potency [7] | Potency [8] | Potency [9] | Potency [10] | Potency [11] | Potency [12] | Potency [13] | outcome [14] | Potency [16] | activity change % (negative = inhibition) [18] 7.72% | outcome [19]
-9.83%: max response [15]

N#CCCCCC#N
10.4%: max response [15]
inactive: Potency [1] > 92 µM | Potency [2] > 92 µM | Potency [3] | outcome [4] | Potency [5] | Potency [6] | Potency [7] | Potency [8] | Potency [9] | Potency [10] | Potency [11] | Potency [12] | Potency [13] | outcome [14] | Potency [16] | activity change % (negative = inhibition) [18] -18.7% | outcome [19]
-2.9%: max response [17]

Nc1ccc(Oc2ccc(N)cc2)cc1
inactive: Potency [1] > 92 µM | Potency [2] > 92 µM | Potency [3] | Potency [5] | Potency [6] | Potency [7] | Potency [8] | Potency [9] | Potency [10] | Potency [11] | Potency [12] | Potency [13] | outcome [14]
-3.97% and -1.47%: max response [17]
6.59% and -0.644%: max response [15]

CCC/C=N/O
inactive: Potency [1] > 92 µM | Potency [2] > 92 µM | Potency [3] | outcome [20] | outcome [4] | Potency [5] | Potency [6] | Potency [7] | Potency [8] | Potency [9] | Potency [10] | Potency [11] | Potency [12] | outcome [14] | Potency [16] | activity change % (negative = inhibition) [18] 3.59% | outcome [19]
-21.6%: max response [15]
-10.3%: max response [17]

C=CC(=O)OCC(CC)CCCC (stereo not given)
inactive: Potency [1] > 92 µM | Potency [2] > 92 µM | Potency [3] | outcome [4] | Potency [5] | Potency [6] | Potency [7] | Potency [8] | Potency [9] | Potency [10] | Potency [11] | Potency [12] | Potency [13] | outcome [14] | Potency [16] | activity change % (negative = inhibition) [18] -10.5% and 4.22% | outcome [19]
-3.1% and -13.3%: max response [15]
-0.0756% and 2.94%: max response [17]

Nc1cc(Cl)cc(C(=O)O)c1Cl
0.823% and -3.03%: max response [17]
inactive: Potency [1] > 92 µM | Potency [2] > 92 µM | Potency [3] | outcome [20] | outcome [4] | Potency [5] | Potency [6] | Potency [7] | Potency [8] | Potency [9] | Potency [10] | Potency [11] | Potency [12] | Potency [13] | outcome [14] | Potency [16] | activity change % (negative = inhibition) [18] -1.41% | outcome [19]
-12.3% and -7.66%: max response [15]
